# ssDAF-12 act = activates DAF-12 receptor from parasite S. stercoralis. HEK293 ssDAF-12/GRIP1 lit1-tk-luc reporter, luminescence; % of 3 µM dafachronic acid response. activation, % at 6.8 µM. 1% of 370,000 active;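 active means activation above the mean over all tested compounds plus 3 SD, cut at about 0.9% in these data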;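 further: 0% = DMSO-only wells and 100% = 3 µM delta7-dafachronic acid wells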
# DAX1 inh-1 = NR0B1 (DAX1) inhibition | P51843 | HEK293 Gal4-DAX1 luciferase reporter, luminescence | inhibition, % at 6.75 µM | 0.99% of 340,000 active | AID 504766;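 active means inhibition above the mean over all tested compounds plus 3 SD, cut at about 4.2% in these data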;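 further: 0% = DAX1-transfected cells with DMSO and 100% = empty-vector control cells with DMSO; inhibition shows as a rise in luminescence from relieved DAX1 repression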
# Target sequence (P51843 207-470 limits assumed): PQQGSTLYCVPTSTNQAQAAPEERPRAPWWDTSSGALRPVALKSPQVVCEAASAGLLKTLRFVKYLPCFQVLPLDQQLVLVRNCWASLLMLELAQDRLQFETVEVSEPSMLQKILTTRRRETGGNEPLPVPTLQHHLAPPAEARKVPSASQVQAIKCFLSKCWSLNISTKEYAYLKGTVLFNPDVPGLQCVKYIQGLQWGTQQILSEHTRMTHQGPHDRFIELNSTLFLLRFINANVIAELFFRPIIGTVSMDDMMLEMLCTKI
# hgDAF-12 ag = hgDAF-12 agonism, primary luciferase screen. HEK293 GAL4-hgDAF12 UAS-luciferase reporter, agonist luminescence; normalized to butyrate control. activation, % at 6.8 µM. 1.8% of 370,000 active. AID 687014;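 active means activation above a cutoff set at the mean of all screened compounds plus 3 SD, cut at about 10% in these data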;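 further: 0% = DMSO wells and 100% = sodium butyrate wells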
# Wee1 degr inh = human Wee1 degradation inhibition, primary screen; HeLa Luc-Wee1K328M stability, luciferase luminescence; 100% = proteasome inhibitor MG132 effect; reporter increase, % at 5 µM; 1.2% of 220,000 active;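 active means activation above the mean of all tested compounds plus 3 SD, set per screening run, cut at about 8.8% in these data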;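 further: cells exposed to compound for 20 h before luminescence read; 0% = DMSO alone and 100% = MG132 at 30 µM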
# DAX1 inh-2 = blocks DAX1 repression of SF-1 activated StAR promoter; inhibition, % at 6.8 µM; HEK293T StAR-luciferase reporter, SF-1/DAX-1 repression relief; 1.1% of 370,000 active;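 active means inhibition above the mean over all tested compounds plus 3 SD, cut at about 3.6% in these data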;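 further: 0% = DAX-1 cells with DMSO and 100% = cells lacking DAX-1 with DMSO; higher inhibition means more luminescence from relief of DAX-1 repression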
# hcDAF12 agonist = H. contortus DAF-12 activation, primary screen | 1.4% of 370,000 active | activation, % at 6.8 µM | AID 652067 | HEK293 hcDAF-12 lit1-tk-luc reporter, luminescence; 0% DMSO, 100% Δ7-dafachronic acid;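 active means activation above the mean of all tested compounds plus 3 SD, cut at about 5.5% in these data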;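 further: 100% = response to 3 µM Δ7-dafachronic acid high control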
# LXR ag = activates human LXR-beta, counter-screen for hcDAF-12 agonists; AID 743027; activation, % at 6.8 µM; shares compounds with hcDAF12 agonist; HEK293 Gal4-LXR tk-luc reporter, luminescence, 24 h; normalized: DMSO 0%, positive control 100%; 3,400 tested, under 10 active;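 active means mean percent activation of the reporter above a cutoff set as the average over tested compounds plus their standard deviation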
# Target sequence (P55055 whole entry, looked up, the tested form may be a part): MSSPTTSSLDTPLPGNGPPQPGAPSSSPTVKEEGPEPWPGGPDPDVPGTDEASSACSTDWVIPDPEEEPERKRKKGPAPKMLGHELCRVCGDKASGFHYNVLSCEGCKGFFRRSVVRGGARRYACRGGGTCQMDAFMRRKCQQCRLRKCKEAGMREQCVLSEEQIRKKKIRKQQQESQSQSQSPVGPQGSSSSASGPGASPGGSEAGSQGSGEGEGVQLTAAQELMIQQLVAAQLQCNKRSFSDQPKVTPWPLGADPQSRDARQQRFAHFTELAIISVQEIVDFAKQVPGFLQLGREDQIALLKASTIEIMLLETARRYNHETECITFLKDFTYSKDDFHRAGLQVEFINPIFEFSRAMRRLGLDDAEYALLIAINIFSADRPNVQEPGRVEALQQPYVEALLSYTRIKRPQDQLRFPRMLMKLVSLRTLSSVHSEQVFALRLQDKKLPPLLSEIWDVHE
# hcDAF12 ag = hcDAF-12 agonism, confirmation assay | 61% of 3,400 active | activation, % at 6.8 µM | shares compounds with hcDAF12 agonist | HEK293 hcDAF-12 lit1-tk-luc reporter, luminescence; % of Δ7-dafachronic acid response | AID 743032;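 active means mean activation across triplicate tests above the threshold derived from the earlier primary screen, cut at about 5.5% in these data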;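 further: 0% = DMSO only wells and 100% = 3 µM Δ7-dafachronic acid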
# hgDAF12 conf = confirmation of H. glycines DAF-12 agonists; shares compounds with hgDAF-12 ag; HEK293 GAL4-hgDAF12 luciferase reporter, agonist mode; percent of butyrate response; activation, % at 6.8 µM; 80% of 3,300 active;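 active means mean activation over triplicate wells above the hit cutoff derived from the earlier primary screen, cut at about 11% in these data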;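 further: 0% = DMSO low control and 100% = 2 mM sodium butyrate high control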
# LXR ag 2 = counter-screen for DAF-12 agonists: agonists of human LXR-beta. HEK293 Gal4-LXR luciferase reporter, 24 h. 3,300 tested, under 10 active. AID 743051. activation, % at 6.8 µM. shares compounds with hgDAF-12 ag;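 active means mean activation of the triplicate above a set limit carried over from the primary screen, none filed active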
# Active calls of the source: *; . = not tested or not shown. This is a sample that favours compounds with a hit; in the whole collection about 4.6% have one here.
SMILES,ssDAF-12 act,DAX1 inh-1,hgDAF-12 ag,Wee1 degr inh,DAX1 inh-2,hcDAF12 agonist,hgDAF12 conf,LXR ag 2,others
N#Cc1cnn(-c2ccc(F)cc2)c1N,-1.7,1.9,-0.9,-0.7,-0.2,1.1,.,.,
c1nc(NCC2CCCC2)c2cc(-c3ccc4c(c3)OCO4)ccc2n1,-1.0,.,1.6,.,.,3.3,.,.,
C=CCN(C(=O)[C@@H](C1CC1)[C@@H](O)c1ccc(Cl)cc1)c1ccccc1,-1.0,.,-1.6,.,-1.9,-2.2,.,.,
Nc1nc(Nc2ccccc2)nc2ccccc12,1.7*,0.3,14.7*,5.1,3.6*,9.9*,16.3*,1.1,LXR ag=1.2;hcDAF12 ag=5.3
O=c1/c(=C/c2ccc(O)cc2)sc2n1CCCN=2,-0.1,3.8,8.7,1.7,1.3,0.2,.,.,
CC1CC1C(=O)Nc1nc2ccc(S(C)(=O)=O)cc2s1 (centres undefined),-1.4,-1.8,0.7,.,-0.3,-0.7,.,.,
O=C(NC1CCCCCC1)c1cccc(N2CCCC2=O)c1,0.3,-1.4,13.4*,3.5,2.2,7.8*,12.9*,0.8,LXR ag=1.2;hcDAF12 ag=10.3*
COc1cc2ccccc2cc1C(=O)Nc1ccc(C)cc1,1.0*,5.9*,19.0*,.,1.3,17.3*,20.3*,0.6,LXR ag=0.7;hcDAF12 ag=11.8*
Cc1ccccc1NC(=O)c1cc2ccccc2o1,0.2,2.7,13.8*,.,2.2,7.7*,16.4*,0.6,LXR ag=1.3;hcDAF12 ag=9.2*
Cc1cc(N)n(-c2cc(C)c3ccccc3n2)n1,1.6*,1.4,16.6*,3.0,3.5,9.9*,17.1*,0.7,LXR ag=1.3;hcDAF12 ag=13.5*
O=C(Cn1c(Cn2c(-c3cnccn3)nc3ccccc32)nc2ccccc21)c1ccc(OC(F)(F)F)cc1,-0.7,.,-3.6,.,-0.2,1.3,.,.,
O=C(/C=C/Nc1ccc(F)cc1)c1ccco1,-0.8,2.8,6.6,2.6,2.7,4.0,.,.,
O=[N+]([O-])c1ccc(NN=CC2CCCCCC2)c([N+](=O)[O-])c1,-0.4,.,0.2,.,0.7,-0.2,.,.,
CC(=O)c1ccc(N(CC(=O)NC2CCS(=O)(=O)C2)S(=O)(=O)c2ccc(Cl)cc2)cc1 (centres undefined),-1.3,-0.1,1.5,.,-0.2,-2.2,.,.,
COc1ccc(S(=O)(=O)Nc2ccccc2OC)cc1NC(=O)c1cc2ccccc2oc1=O,0.9*,2.5,14.3*,7.5,2.7,7.7*,9.6,0.4,LXR ag=0.7;hcDAF12 ag=3.5
Nc1nc(Nc2ccc(Cl)cc2)nc2ccccc12,2.5*,-1.4,13.8*,-0.6,2.1,14.2*,21.6*,1.4,LXR ag=1.8;hcDAF12 ag=12.3*
Cc1cc2nc(-c3ccc(SCC(=O)Nc4ccc5c(c4)OCCO5)nc3)[nH]c2cc1C,-0.2,0.9,15.2*,0.1,3.4,7.3*,14.8*,0.9,LXR ag=1.2;hcDAF12 ag=4.1
Fc1ccc(/C=C/c2nnc(-c3cccs3)o2)cc1,0.3,1.9,15.3*,5.3,3.7*,3.7,12.0*,0.6,
Cc1ccc(Nc2n[nH]c(C)c2[N+](=O)[O-])cc1C,1.0*,3.7,19.4*,6.6,4.4*,10.7*,21.8*,1.1,LXR ag=1.7;hcDAF12 ag=6.3*
COc1ccc(-c2cn3c(C)c(C(=O)NCCN4CCOCC4)sc3n2)cc1,-0.7,-2.1,0.9,-3.4,-0.2,4.9,.,.,
COc1ccc(/C=C2\CCc3ccccc3C2=O)cc1Cn1cccn1,-1.5,-0.8,4.8,3.4,0.8,-0.4,.,.,
CC1(c2nnnn2-c2ccc3c(c2)OCCO3)CCC(=O)N1Cc1cccnc1 (centres undefined),-1.8,.,-9.2,.,-4.4,-3.9,.,.,
O=C(CSc1nnc(Nc2ccccc2F)s1)NCC1CCCO1 (centres undefined),-0.5,-0.1,3.8,.,0.3,1.1,.,.,
Cc1ccc(CNC(=O)C2(C)CCN2C(=O)Cc2ccc(C(C)(C)C)cc2)cc1 (centres undefined),-1.9,.,-1.3,.,-0.5,-0.3,.,.,
c1ccc(-c2ccc(-c3ccccc3)[nH]2)cc1,-0.1,2.9,18.9*,.,3.1,6.8*,14.6*,0.5,LXR ag=0.6;hcDAF12 ag=3.0
SMILES,ssDAF-12 act,DAX1 inh-1,hgDAF-12 ag,Wee1 degr inh,DAX1 inh-2,hcDAF12 agonist,hgDAF12 conf,LXR ag 2,others
CCNc1ncnc2c1cnn2C1CCCCO1 (centres undefined),-0.8,0.9,1.1,.,-0.7,2.8,.,.,
Cc1cccc(/C=C(\C(=O)C(=O)O)c2ccc3ccccc3n2)c1,1.8*,0.9,20.7*,-1.2,3.4,11.4*,13.9*,0.4,LXR ag=0.5;hcDAF12 ag=8.1*
COc1ccc2c(c1)CCCN2C(=O)C1CCCN(S(=O)(=O)c2ccccc2)C1 (centres undefined),-1.2,.,-2.7,.,-1.4,-4.3,.,.,
Cc1ccc(C(O)c2ncc(-c3ccc4ccccc4c3)[nH]2)cc1F (centres undefined),-0.9,.,2.1,.,0.8,-1.3,.,.,
COc1ccc2[nH]cc(C(=O)CN3CCCC(C)C3)c2c1 (centres undefined),-0.8,-0.6,3.5,-1.5,0.5,0.0,.,.,
Clc1ccccc1-c1nnc(-c2ccc3c(c2)OCO3)o1,0.6,2.6,19.3*,4.5,3.5,5.8*,14.8*,0.8,
C/C(=N\Nc1nncc2ccccc12)c1ccc(O)cc1,0.6,-0.9,16.1*,.,1.8,7.0*,9.4,0.7,LXR ag=1.3;hcDAF12 ag=3.5
Cc1nc2nc(-c3cccs3)[nH]c2cc1Br,1.0*,2.7,22.7*,.,1.3,8.9*,21.6*,1.0,LXR ag=1.5;hcDAF12 ag=8.3*
COc1cccc(C(=O)Cn2c(=N)n(C)c3ccccc32)c1,3.2*,-0.9,17.3*,-2.4,3.5,18.0*,19.6*,1.1,LXR ag=2.1;hcDAF12 ag=17.2*
Cc1nc(C)c(C(=O)OCC(=O)NCCc2ccc(F)cc2)s1,-1.3,2.1,-0.6,.,2.5,-1.8,.,.,
O=C(COc1ccc(Br)cc1)NNC(=O)Cc1ccc(S(=O)(=O)N2CCOCC2)s1,-0.7,-0.6,-0.6,.,-1.4,0.0,.,.,
O=C(NC(=S)Nc1ccccc1O)c1ccc(Cl)cc1Cl,0.7,0.5,14.3*,3.5,0.7,6.5*,9.3,0.3,
CCOC(=O)c1cnc(-c2ccccc2)nc1N,0.5,1.6,14.3*,1.9,4.5*,5.0,15.7*,0.8,
O=C1NC(=Nc2ccc(F)cc2)SC1Cc1ccc(F)cc1 (centres undefined),-1.1,.,0.7,2.8,0.1,-1.0,.,.,
O=C(NC(=S)Nc1cnc2ccccc2c1)c1ccccc1,1.9*,5.9*,21.2*,2.2,4.2*,7.4*,13.4*,0.7,LXR ag=0.9;hcDAF12 ag=6.6*

# High-throughput results: PubChem, The Scripps Research Institute Molecular Screening Center
